Screens (PubChem)
The entries come from a sample that favours hits as a whole.
Pf Dd2 inh: inhibitors of Plasmodium falciparum Dd2 growth; 120,000 compounds, 4.3% hits; Potency, µM (doses to about 28.9 µM), actives largely listed as inhibitors; P. falciparum Dd2 growth, SYBR Green, 72 h; AID 1347417; active = well fitted inhibition curve with a large enough effect; note: nearly all actives have a fitted effect of over 65% in size
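Infected erythrocytes (Dd2, 0.3% parasitemia, 2.5% hematocrit final) are added to compound in RPMI-1640/Albumax II medium, grown 72 h at 37C in low oxygen, then lysed with saponin/Triton-X containing SYBR Green and read by fluorescence.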
A number is an active result; 0 = inactive; [ ] = another dose, or the depositor's remark.

SMILES	Pf Dd2 inh
CC(=O)N1Cc2ccccc2CC2(CCCN(C)C2)C1 (centres undefined)	0
CN1CCC(N2CC[C@H](c3nc4ccccc4[nH]3)C2)CC1	0
COc1cccc(NC(=O)CC2Nc3cc(C)c(C)cc3NC2=O)c1 (centres undefined)	2.2µM
CCOC(=O)c1c(NC(=O)C2c3ccccc3Oc3ccccc32)sc2c1CCC(CC)C2 (centres undefined)	0
CCOCCN1CCN([C@@H]2c3ccccc3C3(CCNCC3)[C@H]2O)CC1	0
COC1CCN(c2ccc(-c3nc(COc4ccccc4)no3)cn2)CC1	0
Cc1nnc(N2CCCC(C(=O)NCc3ccccc3)C2)c2nn(-c3ccccc3)c(C)c12 (centres undefined)	0
CCN1CCN(Cc2cc3ccc(C)cc3nc2-c2ccc(OC)c(OC)c2)CC1	0
CSc1nccc(-c2ccccc2CO)n1	0
O=C(CCc1ccnc(N2CCCC2)c1)NCc1cccc(Cl)c1	4.5µM
O=C(C1CCCN(c2cnn(Cc3ccccc3)c(=O)c2)C1)N1CCN(C2CCCCC2)CC1 (centres undefined)	0
COCCN(C)C[C@@H]1CN(C(=O)c2cc3ccccc3s2)C[C@@H]1CO	0
Cc1cc(C)c(CNC(=O)c2cc(-c3ccccc3F)cc3c2OCCN3C)c(=O)[nH]1	6.31µM
O=C1CCN(C(=O)Nc2ccccc2)CCCCCCN1	0
O=C(NCc1cccnc1)[C@@H]1C[C@@H](O)CN1C1CCN(C(=O)c2ccccc2F)CC1	0
CCNC(=O)[C@@H]1CCCN1C1(C(=O)NC)CCC1	0
O=C(c1ccc(OC(F)F)cc1)N1CCCC(O)(CN2CCCC2)C1 (centres undefined)	0
CC(=O)N1CCC(N[C@H]2C[C@@H](Cc3cc(CCO)on3)C2(C)C)CC1	0
O=C(O)c1cccc(C2CCCN(C(=O)Cc3cc(F)c(F)c(F)c3)C2)c1 (centres undefined)	0
COCCN1CCC(N2CCN(S(=O)(=O)c3ccc(C)c(C)c3)CC2)C1=O (centres undefined)	0
Cc1ccc(CN2CC[C@@H]3[C@H]2C(=O)NC[C@H](CCC(=O)Nc2ccccc2)N3C)cc1	11µM
NS(=O)(=O)c1ccc(C(=O)N[C@H](c2cccs2)C2CC(O)C2)cc1 (some centres undefined)	0
O=C1C[C@@H]2CCN(C(=O)c3ccccc3)C[C@@H]2CCN1CCc1cnc[nH]1	0
CCC(NC(=O)C1CCCN(c2cnc3nccnc3c2)C1)c1ccc(OC)cc1 (centres undefined)	0
Cn1c(=O)oc2cc(NC(=O)CCc3cc4n(n3)CCCNC4)ccc21	0
SMILES	Pf Dd2 inh
O=C1NCc2ccccc2CC12CCN(Cc1cc(O)cc(O)c1)CC2	0
COCC(=O)N1CC[C@]2(O)CCN(C(=O)c3ccccc3N(C)C)C[C@@H]2C1	0
COc1ccc(Cl)cc1C(=O)NC1CCN(c2cc(C(F)(F)F)nc(C)n2)CC1	0
O=C(C[C@H]1NC(=O)c2ccccc2NC1=O)Nc1nc(-c2cccnc2)cs1	0
O=C1[C@@H]2C[C@@H](O)CN2C2(CN(Cc3ccccc3)C2)C(=O)N1Cc1cccc(Cl)c1	0
CN(C)C[C@@H]1CN(S(C)(=O)=O)C[C@H]1NC(=O)c1cccn1C	0
Cc1ccc(-c2nnc(SCC(=O)NC3CCCC3)nc2-c2ccc(C)cc2)cc1	5µM
NC(=O)N1CCCC(C(=O)NCCS(=O)(=O)c2ccc(F)cc2)C1 (centres undefined)	0
CC(=O)NCC(=O)N1CCC(N2C(=O)C(OCC3CC3)C23CCCCC3)CC1 (centres undefined)	0
CCc1nc2c(c(-c3ccc(Cl)cc3)n1)CN(Cc1cccc(OC)c1)CC2	10µM
O=C1Cc2c(-c3ccc(N4CCOCC4)cc3)n[nH]c2CN1CCc1ccncc1	0
Cc1ccc(C(=O)Nc2ccccc2)cc1S(=O)(=O)N1CCCC1	0
CCN(Cc1ccccc1)S(=O)(=O)c1cc(Br)cc2c1N(C(=O)C1CC1)CC2	7.94µM
COc1cccc(N2C(=O)NC(=NC3CCCCC3)C23CCCN(Cc2ccsc2)C3)c1 (centres undefined)	11µM
CC(C)c1nc2c(c(-c3ccc(O)cc3)n1)CN(C(=O)C1CCCC1)CC2	0
CCOC(=O)c1c(C)n(-c2ccccc2)c2ccc(OC(=O)COc3ccccc3)cc12	0
CN1c2cc(C(=O)NCc3ccccc3Br)ccc2C(=O)N2CCCC21 (centres undefined)	0
CCN(CC)Cc1nc(C2(O)CCN(CC3CC3)CC2)cs1	0
COCCNC(=O)C1COC2(CCN(C(=O)c3ccc(F)cc3)CC2)N1C(=O)c1cccc(OC)c1 (centres undefined)	0
COc1cc(Cn2ccnc2-c2nc[nH]c2C)cc(OC)c1OC	0
COc1cccc(CCn2ccnc2-c2cc3n(n2)CCCNC3)c1OC	0
O=C(c1cnccn1)N1CCc2onc(C(c3ccccc3)c3ccccc3)c2C1	0
NCc1ccccc1Oc1ccc(F)c(Cl)c1	11µM
Cc1nn2c(c1-c1cccnc1N1CCOCC1)N(CCC(C)C)CCC2	0
CN1CCCCCC(O)c2cc(C(=O)NCc3cccc(C(F)(F)F)c3)ccc21 (centres undefined)	10µM
SMILES	Pf Dd2 inh
CCCS(=O)(=O)N[C@@H]1CN(C)C[C@H]1CN(C)C	0
CCN(C(=O)CSc1nc(-c2ccc(C(C)C)cc2)no1)c1ccccc1	1.1µM
O=C(C1CC1)N1CCc2nc(-c3ccccc3)nc(-c3ccc(Cl)cc3)c2C1	0
COc1ccc(Nc2ncc3c(n2)CCN(Cc2ccc(Br)s2)C3)c(OC)c1	10µM
CC(=O)NCC(=O)N1Cc2ccccc2CC2(CCCN2C)C1 (centres undefined)	0
CC1=C[C@@H](CNS(=O)(=O)c2ccccc2)[C@H](C(C)C)C[C@H]1CC(=O)NCc1ccccn1	0
COc1ccc(OC)c(NC(=O)Cn2cccc2-c2nc(-c3ccc(OC)c(F)c3)no2)c1	0
CCOc1ccc(NC(=O)COc2cccc(-c3nnc4n3CCCC4)c2)cc1	2.82µM
CN1CC(=O)N(C2CCCNC2)Cc2c1ncnc2N1CCc2ccccc2C1 (centres undefined)	0
CC(C)(C)OC(=O)N1CCC(c2c(C(=O)N3CCOCC3)cnn2-c2cccc(F)c2)CC1	0
Cc1nc(N2CCC(NC(=O)Cc3cccs3)CC2)cc(C(F)(F)F)n1	0
CN1C(=O)c2cccn2CC1CNC(=O)CCc1c[nH]c2ccccc12 (centres undefined)	0
CN1CCC(N2CC3(CCC2=O)CCN(C(=O)Cn2ccnc2)CC3)C1 (centres undefined)	0
COc1cc(F)ccc1-c1cc(-c2cn[nH]c2)c2cncn2c1	0
COc1ccccc1NC(=O)Cn1c(=O)c(-c2noc(C)n2)c2n(c1=O)CCCC2	0
Cc1cccc(C(=O)Nc2c(C(=O)N3CCN(c4ccc(F)cc4)CC3)oc3ccccc23)c1	13µM
COc1ccc(CN2C[C@H](O)C[C@H]2c2nc(CS(=O)(=O)c3ccc(F)cc3)no2)cc1	0
O=C1NCCCCCN(C(=O)CC2CCCCC2)[C@@H]2C[C@@H](C(=O)N3CCc4ccccc4C3)C[C@H]12	7.1µM
COc1cccc([S+](=O)([O-])N2CCn3c(nn(-c4ccc(Cl)cc4)c3=O)C2)c1	0
CC1=NS(=O)(=O)N(C)C=C1C(=O)OCc1noc(-c2ccccc2C)n1	0
CC(=O)N1C[C@@H](C(=O)NCc2ccc(F)c(Cl)c2)[C@H](c2nc(C)no2)C1	0
Cc1cccc(NC(=O)Cn2c(-c3ccc(F)cc3)nc(C)c(CCO)c2=O)c1C	0
Cc1ccc(NC(=O)Cn2cccc2-c2nc(-c3ccccc3)no2)c(Cl)c1	0
CCCN(CCC)C(=O)CSc1nc2ccccc2c(=O)n1Cc1ccco1	11µM
O=C(c1cc[nH]c1)N1CCN(c2nc3ccccc3s2)CC(O)C1 (centres undefined)	0
Cc1ccc(N2CC(c3noc(-c4cnccn4)n3)CC2=O)cc1 (centres undefined)	0
COCC1CN(C(=O)c2nccn2C)CC12CCNCC2 (centres undefined)	0
Cc1cccc(-c2nn3c(=O)cc(CN4CCN(C(=O)c5ccccc5Br)CC4)nc3s2)c1	0
